# From PubChem
# Most compounds without a hit are left out; they make up all but 21% or so of the library.
# SARS PLpro yeast: inhibitors of SARS-CoV papain-like protease in yeast. S. cerevisiae expressing SARS-CoV PLpro, growth rescue. Potency, µM (titrated, usually from 32.9 µM), without a hit: top-dose activity, positive = growth rescue, most hits filed as activators. 330,000 tested, 0.19% active; further: potency means the concentration at half of the fitted maximal effect; 0% is about no effect; nearly all actives have a fitted effect of over 55% in size
# Shiga toxin inh: inhibitors of Shiga toxin in Vero cells. Vero cells, Shiga toxin protein synthesis inhibition reporter. inhibition, % at 38.7 µM. 290,000 tested, 9.2% active. AID 2315; in the data active means inhibition mostly above about 28%, no sharp cut-off; inactive means mostly below about 43%; further: 0% is about no effect
# Pf growth 48h: P. falciparum growth inhibition at 48 hours (one generation) | AID 504832 | P. falciparum luciferase growth in erythrocytes, 48 h | 310,000 tested, 5.9% active | Potency, µM (highest dose often 28.7 µM), without a hit: at the highest dose activity change, negative = inhibition, hits mostly inhibitors; active means well fitted inhibition curve with a large enough effect; inconclusive means small, poorly fitted or top-dose-only effect, or another doubt; inactive means no such curve, though single readings can be large or run the other way; further: potency means the concentration at half of the fitted maximal effect; on the % scale 0 is the no-effect control and ±100 the full control effect
#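 Firefly luciferase activity from engineered P. falciparum reports growth; inhibitors lower the luminescent signal. Cultures contained 2% hematocrit erythrocytes at 0.1% final parasitemia.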
# Pf growth 96h: P. falciparum growth inhibition at 96 hour, primary screen for plastid delayed-death inhibitors; P. falciparum luciferase reporter growth, 96 h; Potency, µM (titrated, usually from 28.7 µM), for the others: top-dose activity change, negative = inhibition, actives largely listed as inhibitors; 320,000 tested, 6.9% active; AID 504834; active means well fitted inhibition curve with a large enough effect; inconclusive means small, poorly fitted or top-dose-only effect, or another doubt; inactive means no such curve, though single readings can be large or run the other way; further: potency means the concentration at half of the fitted maximal effect; on the % scale 0 is the no-effect control and ±100 the full control effect
#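 Two parasite generations (96 h, 37 C, 5% CO2) of compound exposure in infected erythrocytes (0.05% parasitemia, 2% hematocrit). Luciferase-reporter P. falciparum; decreased luminescence indicates inhibited growth, aimed at apicoplast-acting delayed death.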
# NS1 function inh: influenza NS1 inhibition | Potency, µM (top dose mostly 46.1 µM), for the others: at the top dose activity, positive = more growth | 270,000 tested, 0.4% active | AID 2326; further: potency means the concentration at half of the fitted maximal effect; actives are rising curves; nearly all actives have a fitted effect of over 50% in size
#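 Compounds were scored for reversing the slow growth caused by influenza A NS1 in S. cerevisiae, measured by optical density at 600 nm. Assay medium contained 2% galactose at pH 6.0; NS1-free yeast of the same strain were the positive control.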
# CHX counter: affects cycloheximide protein synthesis inhibition readout, counter-screen; cell reporter, cycloheximide protein synthesis inhibition counterscreen; max response, %; 300,000 tested, 12% active; AID 2314; in the data active means max response mostly above about 13%, no sharp cut-off; inactive means mostly below about 14%; further: read at 38.3 µM for the half of the compounds with a filed dose; 0% is about no effect
# Starred values were filed as active, the others as inactive; ? = inconclusive; / = no result shown. Unless noted, the call rests on the fitted dose curve.
SMILES,SARS PLpro yeast,Shiga toxin inh,Pf growth 48h,Pf growth 96h,NS1 function inh,CHX counter
COc1ccc(CN2CCCCC2c2cccnc2)cc1C (centres undefined),-2%,-2,13µM*,27%,-3%,1
OC(COc1ccc2ccccc2c1)CN1CCCC1 (centres undefined),-5%,37,4%,31%,6%,18*
CCCC(C)NC(=O)c1ccc(-c2ccccc2)cc1 (centres undefined),-9%,86*,276%,26%,/,27*
O=[N+]([O-])c1ccccc1OCC(O)CN1CCN(CC(O)COc2ccccc2[N+](=O)[O-])CC1 (centres undefined),0%,13,?,19%,-13%,-1
O=P(Oc1ccccc1)(Oc1ccccc1)C(Nc1ccccc1)c1ccccc1 (centres undefined),-20%,-9,?,1.7µM*,2%,-4
Cn1cccc1C(=O)C(=O)Nc1ccc(Cl)cc1,-4%,81*,487%,111%,-24%,52*
CCc1ccc2[nH]cc(C(=O)OCCOC)c(=O)c2c1,-4%,-15,1.5µM*,10µM*,0%,-1
Cc1cccn2c(CNCCc3ccco3)c(C(=O)N3CCOCC3)nc12,2%,-5,?,0%,3%,-2
Cc1cc(C)cc(NS(=O)(=O)c2ccc3c(c2)c(=O)n(C)c(=O)n3C)c1,-6%,3,12µM*,/,4%,-6
CC(C)COP(=O)(OCC(C)C)C(Nc1ccccc1)c1ccccc1 (centres undefined),-4%,9,?,?,-2%,-1
CCc1nc2ccc(C(=O)N3CCN(c4ccc([N+](=O)[O-])cc4)CC3)cc2nc1CC,-3%,-1,?,?,2%,-1
CO/C1=C\C(C)=C\[C@@H](C)[C@@H](O)[C@@H](C)C/C(C)=C/C=C/[C@H](OC)[C@@H]([C@@H](C)[C@@H](O)[C@H](C)[C@@]2(O)C[C@@H](O)[C@H](C)C(C(C)C)O2)OC1=O (some centres undefined),/,-1,/,/,/,7
C/C(CC(=O)Nc1cccc(F)c1)=N\NC(=O)c1ccncc1,18%,28,6%,98%,?,10
Cc1ccnc2c(N3C(=O)C4C5c6ccccc6C(c6ccccc65)C4C3=O)cccc12 (centres undefined),10%,-15,?,5.2µM*,-8%,1
COc1ccc(-c2nn(-c3ccccc3)cc2C(=O)N2CCOCC2)cc1,7%,18,0%,?,-11%,-3
CCC(C)NC(=O)Cc1ccc(-c2ccccc2)cc1 (centres undefined),-2%,16,0%,1%,8%,23*
CCN(C(=O)CSc1n[nH]c(N)n1)c1cccc2ccccc12,0%,/,/,/,/,/
CCOc1ccc2[nH]cc(C(=O)NCCc3ccccc3)c(=O)c2c1,3%,/,-6%,?,12%,6
CN(Cc1cccs1)C(=O)c1cc(S(=O)(=O)N2CCOCC2)ccc1N1CCCC1,-1%,/,-7%,12%,/,/
O=C(COc1ccccc1)Nc1ccc2oc(=O)ccc2c1,-1%,52*,42%,24%,-10%,23*
COc1ccc(-c2nn(-c3ccccc3)cc2CO)cc1,-7%,164*,105%,11%,-56%,61*
NC(N)=NS(=O)(=O)c1ccc(NC(=S)NC(=O)/C=C/c2ccc(F)cc2)cc1,11%,-13,10%,?,29%,-3
Cc1c(Br)c([N+](=O)[O-])nn1CC(=O)c1ccccc1,-1%,3,21%,57%,-9%,-3
Cc1ccc(Oc2cc(C)nc(-c3ccccc3O)n2)cc1,-7%,33,19%,?,-12%,37*
O=C(COc1ccc2ccc(=O)oc2c1)c1ccccc1,1%,31,20%,46%,-2%,23*
SMILES,SARS PLpro yeast,Shiga toxin inh,Pf growth 48h,Pf growth 96h,NS1 function inh,CHX counter
O=P(OCC1CC1)(c1ccccc1)c1ccccc1,-14%,-12,5%,?,4%,-1
CN1CCC[C@@H]1c1cccnc1,/,/,-6%,15µM*,/,/
Cc1ccc(C)c(OCC(=O)NNC(=O)CCN2CCN(c3ccccc3)CC2)c1,-2%,/,-26%,?,/,/
C=CCOC(=O)C(=O)/C=C/c1ccc2c(c1)Cc1ccccc1-2,-2%,25,0%,0%,2%,14*
c1ccn2cc(C34CC5CC(CC(C5)C3)C4)nc2c1,2%,64,?,-12%,/,15
CC(C)CCNC(=O)c1cc(C(=O)c2cc(Br)ccc2O)cn(CCC(C)C)c1=O,-6%,-10,1µM*,0.41µM*,/,-2
Cc1ccc(CCSc2ccc(F)cc2)cn1,-1%,64*,22%,?,-1%,15*
CC1CCN(C(C)C(=O)Nc2cc(S(=O)(=O)N3CCCCC3)ccc2Cl)CC1 (centres undefined),-1%,/,12µM*,9.3µM*,/,/
O=C(/C=C/c1ccccc1)NC(=S)NNC(=O)c1ccco1,12%,65*,31%,3%,-25%,20*
COc1ccc(-c2cn(Cc3ccc4ccccc4c3)nn2)cc1,6%,-6,36%,-4%,19%,1
COc1cccc(CN2CCCCC2c2cccnc2)c1 (centres undefined),3%,65,?,10%,-12%,-1
O=C(COC(=O)c1ccc(F)cc1F)NCc1ccc2c(c1)OCO2,-3%,/,/,/,/,/
O=C(Nc1ccccc1)Nc1ccc(Oc2ncnc3cc(Cl)ccc23)nc1,1%,-11,4%,20%,1%,-3
OC[C@@H]1O[C@@H](N2CCN([C@@H]3O[C@@H](CO)[C@@H](O)[C@H](O)[C@H]3O)CC2)[C@@H](O)[C@H](O)[C@H]1O,/,/,/,/,-5%,/
CCOC(=O)c1c[nH]c2nc(C)ccc2c1=O,8%,38,-28%,31%,/,15
COc1ccc(CN(C)C(=O)c2cc(S(=O)(=O)N3CCOCC3)ccc2N2CCCC2)cc1,/,/,9.3µM*,?,/,/
Cc1ccc(-c2nn(-c3ccccc3)cc2CO)cc1,-2%,144*,86%,20%,-4%,42*
Cc1ccc(C(=O)NCCc2csc(C)n2)cc1,1%,55*,55%,88%,6%,27*
COc1ccccc1N1CCN(C(=O)C(=O)c2cn(CC(=O)N3CCCC3)c3ccccc23)CC1,0%,-14,?,9.3µM*,5%,-1
Cc1ccc(-c2nn(-c3ccccc3)cc2/C=C(\C#N)C(=O)NCc2ccccc2)cc1,5%,9,14%,44%,12%,-1
O=C(NCCOc1cccnc1)C1CCC(=O)N(Cc2ccccc2F)C1 (centres undefined),0%,-8,12%,-9%,0%,-2
O=C1CCSc2ccc(Cl)cc2N1Cc1ccccc1,-2%,-9,8%,14%,2%,-2
O=C(O)c1ccc(Oc2c(C(F)(F)F)oc3cc(O)ccc3c2=O)cc1,-1%,17,122%,311%,/,-2
